Laboratory results published in PubChem BioAssay (EPA / NIEHS).
Several values for one entry are separate records, joined by “and”; a condition that tells them apart may be missing. Identical values can stand only once. Results filed as inconclusive are left out. The source holds several records for some structures; these can differ, active in one and inactive in another. Activity calls are given as the source filed them. Rule for the calls: active = hit-call score of the fitted dose curve at least 0.9, where 1 is the maximum; inconclusive = response in the unintended direction; inactive = score below 0.9.

Experiments:
[1] = ATG_XTT_Cytotoxicity: Cytotoxicity Assessment in the Attagene TRANS-FACTORIAL HepG2 Assay (AID 2283584)
Outline: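 XTT readout of cell number in transfected HepG2 cells, 24 h post-dosing; DMSO serves as negative control and baseline, with activity taken as loss of viability signal.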

[2] = TOX21_p53_BLA_p3_viability: Viability Assessment in the Tox21 HCT-116 p53 Agonism Beta-lactamase Assay, Phase 3 (AID 2283593);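 note: cells exposed to compound for 16 h before reading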
Outline: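 HCT-116 cells (4000/well) rested 5 h at 37C, then got DMSO compounds by pin tool (217-fold dilution) for 16 h at 37C, 5% CO2. After the bla read, CellTiter-Glo was added and luminescence read at 30 min, room temperature.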

[3] = target: Cellular tumor antigen p53 (Homo sapiens) (UniProt P04637); assay: TOX21_p53_BLA_p3_ratio: Tox21 HCT-116 p53 Agonism Beta-lactamase Assay, Ratio, Phase 3 (AID 2283596)
Cellular tumor antigen p53 (Homo sapiens), sequence (P04637 whole entry, looked up): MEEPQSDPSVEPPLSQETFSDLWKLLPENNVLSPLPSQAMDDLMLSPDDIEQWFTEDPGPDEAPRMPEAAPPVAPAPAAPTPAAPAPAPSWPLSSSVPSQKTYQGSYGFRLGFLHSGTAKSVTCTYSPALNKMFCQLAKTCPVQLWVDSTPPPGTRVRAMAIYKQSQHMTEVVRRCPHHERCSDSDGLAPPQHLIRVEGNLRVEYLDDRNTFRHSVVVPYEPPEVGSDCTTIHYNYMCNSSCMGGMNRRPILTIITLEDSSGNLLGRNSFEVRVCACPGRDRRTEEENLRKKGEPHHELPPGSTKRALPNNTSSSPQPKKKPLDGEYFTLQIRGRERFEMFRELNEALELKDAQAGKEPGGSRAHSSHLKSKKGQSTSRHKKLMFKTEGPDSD
Outline: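 Cells were seeded at 4000/well, rested 5 h at 37C, then dosed with DMSO compound solutions (217-fold dilution) for 16 h. CCF4-AM substrate was loaded for 2 h at room temperature, and the 460/530 nm emission ratio was fitted for gain of signal versus DMSO.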

[4] = target: Cellular tumor antigen p53 (Homo sapiens) (UniProt P04637); assay: TOX21_p53_BLA_p5_ratio: Tox21 HCT-116 p53 Agonism Beta-lactamase Assay, Ratio, Phase 5 (AID 2283599)
Outline: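 HCT-116 cells carrying a p53-inducible beta-lactamase reporter were seeded at 4000 cells/well and dosed after 5 h with compound in DMSO (217-fold dilution). After 16 h at 37C, CCF4-AM substrate was added for 2 h, and the 460/530 nm emission ratio was scored as gain-of-signal versus DMSO.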

[5] = target: Cellular tumor antigen p53 (Homo sapiens) (UniProt P04637); assay: TOX21_p53_BLA_p4_ratio: Tox21 HCT-116 p53 Agonism Beta-lactamase Assay, Ratio, Phase 4 (AID 2283601)
Outline: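 HCT116 cells carrying an inducible beta-lactamase reporter were plated at 4000 cells/well, rested 5 h, then exposed to compounds in DMSO (217-fold dilution) for 16 h at 37C. CCF4-AM substrate was loaded 2 h at room temperature; 460/530 nm emission ratio scored gain-of-signal versus DMSO.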

[6] = TOX21_p53_BLA_p4_viability: Viability Assessment in the Tox21 HCT-116 p53 Agonism Beta-lactamase Assay, Phase 4 (AID 2283597);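 note: hits lower the luminescence signal meaning cytotoxicity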
Outline: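 ATP content by CellTiter-Glo luminescence, 30 min RT, read after the beta-lactamase ratio step. Cells: HCT116, 4000/well, compound added after 5 h, exposure 16 h at 37C. Signal loss = reduced viability.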

[7] = TOX21_p53_BLA_p5_viability: Viability Assessment in the Tox21 HCT-116 p53 Agonism Beta-lactamase Assay, Phase 5 (AID 2283600)
Outline: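 ATP luminescence (CellTiter-Glo, 30 min, RT) served as the viability read-out, with loss of signal indicating cytotoxicity. Compounds in DMSO were pinned at a 217-fold dilution onto 4000 cells/well and incubated 16 h, 37C.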

[8] = TOX21_p53_BLA_p2_viability: Viability Assessment in the Tox21 HCT-116 p53 Agonism Beta-lactamase Assay, Phase 2 (AID 2283591);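 note: actives lower the ATP signal meaning cytotoxicity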
Outline: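 HCT-116 p53-bla cells (4000/well) rested 5 h at 37C, then received compounds in DMSO (217-fold dilution) for 16 h at 37C, 5% CO2. After the CCF4 read, CellTiter-Glo was added; ATP luminescence was read after 30 min at room temperature.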

[9] = target: Cellular tumor antigen p53 (Homo sapiens) (UniProt P04637); assay: TOX21_p53_BLA_p2_ratio: Tox21 HCT-116 p53 Agonism Beta-lactamase Assay, Ratio, Phase 2 (AID 2283592)
Outline: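 Readout: blue/green (460/530 nm) FRET emission ratio after 2 h CCF4-AM loading at room temperature, excitation 405 nm. HCT116 p53 bla cells, 16 h compound exposure at 37C, 5% CO2; agonist direction fitted against DMSO baseline.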

Measured: AC50

Sc1nc(S)nc(S)n1
inactive: [1] | [2] | [3] | [4] | [5]

C=C[Si](OCC)(OCC)OCC
inactive: [1] | [2] | [5]

C=CC(=O)NCOCC(C)C
inactive: [1] | [2] | [6] | [7] | [5]

O=Nc1ccc(Nc2ccccc2)cc1
active: [9] 46 µM and 46.3 µM | [2] 67 µM | [6] 85.3 µM and 75.2 µM | [4] 77.5 µM and 46.3 µM | [5] 76.2 µM and 63 µM
inactive: [8] | [2] | [7]

NC(=O)Nc1ccc(Cl)cc1
inactive: [1] | [3] | [5]

CC1=CCC2C(C1)C2(C)C (stereo not given)
inactive: [1] | [9] | [4] | [7] | [5]

ClCCCl
inactive: [1] | [9] | [6] | [7] | [5]

CC(CCO)CCc1ccccc1 (stereo not given)
inactive: [1] | [9] | [4] | [5]

OCCCCCO
not listed: [2] | [6] | [8]
inactive: all other assays above

CC(C=O)Cc1ccc(C(C)C)cc1 (stereo not given)
inactive: [1] | [6] | [4] | [7]

COc1ccc(OC)c(OC)c1
inactive: [1] | [2] | [4] | [7] | [5]

O=C1C(c2[nH]c3ccc(S(=O)(=O)O)cc3c2O)=Nc2ccc(S(=O)(=O)O)cc21
not listed: [1]
inactive: all other assays above

CCCC(=O)c1cc(O)c(O)cc1O
not listed: [1] | [2]
inactive: all other assays above

CC(=O)Nc1ccccc1O
inactive: [8] | [9] | [6] | [5]

O=C(OCc1ccccc1)C(=O)OCc1ccccc1
inactive: [8] | [9] | [3] | [4] | [5]

C=C(C)C(=O)O[C@H]1C[C@@H]2CC[C@@]1(C)C2(C)C
inactive: [8] | [9] | [2] | [4] | [5]

CN(C)CCCN
not listed: [1] | [2]
inactive: all other assays above

OCC(CO)(CO)COCC(CO)(CO)CO
inactive: [6] | [4] | [7] | [5]

CC(C)Oc1ccccc1O
not listed: [1] | [2] | [8]
inactive: all other assays above

C=C[C@@H](C)CCC=C(C)C
inactive: [4] | [7] | [5]

CC(=O)O[C@]1(C(C)=O)CC[C@H]2[C@@H]3C[C@H](C)C4=CC(=O)CC[C@]4(C)[C@H]3CC[C@@]21C
not listed: [1] | [6] | [7]
inactive: all other assays above

CC(=O)O[C@H](CC(=O)[O-])C[N+](C)(C)C
inactive: [9] | [2] | [3] | [7]

CC(C)[C@H]1CC[C@@H](C)CC1=O
inactive: [8] | [9] | [4] | [7]

CN1[C@@H]2CC(OC(=O)[C@H](CO)c3ccccc3)C[C@H]1[C@@H]1O[C@@H]12 (stereo not given in full)
not listed: [1] | [8]
inactive: all other assays above

O=C(O)CCSCCC(=O)O
inactive: [9] | [3] | [4] | [7] | [5]

O=C(O)COCCN1CCN(C(c2ccccc2)c2ccc(Cl)cc2)CC1 (stereo not given)
not listed: [1] | [6]
inactive: all other assays above

CC(C)=CCO
inactive: [9] | [2] | [3] | [6] | [4]

CCCCCCOC(=O)CC
inactive: [8] | [9] | [3] | [4]

CC(C)OP(=O)(CP(=O)(OC(C)C)OC(C)C)OC(C)C
inactive: [8] | [9] | [2] | [4] | [5]

CNCCO
inactive: [9] | [3] | [6] | [7]

COC(C)CCO (stereo not given)
inactive: [8] | [2] | [3] | [7]

CCC(=O)OCc1ccccc1
not listed: [1] | [2] | [6]
inactive: all other assays above

CCCCNC(=O)NS(=O)(=O)c1ccc(C)cc1
not listed: [1] | [2]
inactive: all other assays above

CCOC(=S)SSC(=S)OCC
not listed: [1] | [2] | [8]
inactive: all other assays above

CC(O)C(C)O (stereo not given)
inactive: [9] | [7]

CC(C)c1ccc(C(C)C)cc1
not listed: [1] | [8]
inactive: all other assays above

CCOc1ccccc1OCC
inactive: [8] | [9] | [5]

Nc1ccc(S(=O)(=O)O)c(N)c1
not listed: [1] | [3] | [8]
inactive: all other assays above

O=C(Nc1ccccc1)c1cc([N+](=O)[O-])ccc1Cl
inactive: [9] | [6] | [4] | [7] | [5]

CC(C)(C)NC(N)=O
inactive: [9] | [4] | [7] | [5]

CC1CC(OC(=O)c2ccccc2O)CC(C)(C)C1 (stereo not given)
not listed: [1] | [2] | [3]
inactive: all other assays above

CCC(C(=O)NC(N)=O)c1ccccc1 (stereo not given)
inactive: [8] | [9] | [4] | [7] | [5]

C=CC(C)(CCC=C(C)C)OC=O (stereo not given)
inactive: [8] | [9] | [3] | [5]

CC(C)=CCCC(C)=CCCC(C)=CCO
not listed: [1] | [2] | [3]
inactive: all other assays above

CCCCCOC(=O)CCC
inactive: [9] | [2] | [4] | [7] | [5]

CC(C#N)(CCC(=O)O)N=NC(C)(C#N)CCC(=O)O (stereo not given)
inactive: [8] | [2] | [4] | [7] | [5]

C=CCOC(=O)CCC1CCCCC1
inactive: [3] | [6] | [4] | [5]

CCCC/C=C\CCCCCCCCCC=O
not listed: [1] | [6]
inactive: all other assays above
